LmPK inhibitor: qHTS Assay for Inhibitors of Leishmania Mexicana Pyruvate Kinase (LmPK). Potency, µM (series often up to 57.5 µM), for inactives: at the highest dose activity change, negative = inhibition, usual class: inhibitors. 0.37% of 290,000 active. AID 1721, 2009. Q27686. purified LmPK, Kinase-Glo ATP luminescence, 1 h; note: potency is the fitted concentration of half-maximal effect; % is set by controls: 0 for no effect and ±100 for the full control effect
Target sequence (Q27686 whole entry, looked up): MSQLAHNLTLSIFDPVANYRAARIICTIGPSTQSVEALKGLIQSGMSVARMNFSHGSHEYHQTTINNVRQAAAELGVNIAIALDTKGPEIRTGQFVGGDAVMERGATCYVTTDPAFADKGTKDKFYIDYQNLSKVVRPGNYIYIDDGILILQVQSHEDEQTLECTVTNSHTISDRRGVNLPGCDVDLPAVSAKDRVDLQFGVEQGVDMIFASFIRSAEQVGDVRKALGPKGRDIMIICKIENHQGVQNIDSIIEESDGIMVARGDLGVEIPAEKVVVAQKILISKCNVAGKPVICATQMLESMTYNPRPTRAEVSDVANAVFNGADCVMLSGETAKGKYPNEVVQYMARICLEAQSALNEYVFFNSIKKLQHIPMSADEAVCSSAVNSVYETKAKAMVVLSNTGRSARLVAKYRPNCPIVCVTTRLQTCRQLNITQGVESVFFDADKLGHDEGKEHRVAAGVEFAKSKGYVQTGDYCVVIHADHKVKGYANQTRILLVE
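Purified LmPK (0.1 nM) with 0.5 mM PEP and 0.1 mM ADP in imidazole buffer pH 7.2 with MgCl2/KCl, 1 h at room temperature. ATP formed was read by luciferase luminescence and normalized to no-enzyme and uninhibited controls.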
Shiga toxin inh: A qHTS for Small Molecule Inhibitors of Shiga Toxin | Vero cells, Shiga toxin protein synthesis inhibition reporter | inhibition, % at 38.7 µM | 9.2% of 290,000 active; in the data active = inhibition mostly above about 28%, no sharp cut-off; inactive = mostly below about 43%; note: 0% is about no effect
Cycloheximide cs: Cycloheximide Counterscreen for Small Molecule Inhibitors of Shiga Toxin | AID 2314, 2010 | max response, % | cell reporter, cycloheximide protein synthesis inhibition counterscreen | 12% of 300,000 active; in the data active = max response mostly above about 13%, no sharp cut-off; inactive = mostly below about 14%; note: read at 38.3 µM for the half of the compounds with a filed dose; 0% is about no effect
FBPA Giardia inh: qHTS Assay for Inhibitors of Fructose-1,6-bisphosphate Aldolase from Giardia Lamblia | AID 2451, 2010 | purified Giardia FBPA | A8B2U2 | Potency, µM (doses to about 59.6 µM), for the others: top-dose activity, negative = inhibition, most hits filed as inhibitors | 0.71% of 290,000 active; note: potency is the fitted concentration of half-maximal effect; % is set by controls: 0 for no effect and ±100 for the full control effect; nearly all actives have a fitted effect of over 55% in size
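40 nM FBPA preincubated 10 min at RT with compound (up to 57.5 uM final), then substrate plus GAPDH/TPI/NAD/arsenate coupling and diaphorase/resazurin added. Fluorescence read after 20 min at RT, 525/598 nm.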
TbPYK inhibitor: qHTS of Trypanosoma Brucei Inhibitors. TbPYK enzyme, Kinase-Glo Plus ATP luminescence, 45 min. pyruvate kinase (Trypanosoma brucei), Q57TT1. 0.12% of 410,000 active. Potency, µM (highest dose often 76.8 µM), without a hit: at the highest dose activity, negative = inhibition, hits mostly inhibitors; note: potency is the fitted concentration of half-maximal effect; % is set by controls: 0 for no effect and ±100 for the full control effect; nearly all actives have a fitted effect of over 50% in size
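Screened from lowest to highest concentration, compounds were pinned into TbPYK/substrate mixtures, and ADP (130 uM final) was added. Plates sat at room temperature for 45 min prior to Kinase-Glo Plus detection by luminescence.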
RE007 growth inh: qHTS Assay for Inhibitors of the HIV-1 protein Vpr. Potency, µM (series often up to 92.2 µM), for the others: at the highest dose activity change, negative = less growth, usual class: inhibitors. 0.21% of 360,000 active. S. pombe RE007 Vpr strain, BacTiter-Glo ATP luminescence, 24 h; active = well fitted falling curve with a large enough effect; inconclusive = small, poorly fitted or top-dose-only effect; inactive = no such curve, though single readings can be large or run the other way; note: potency is the fitted concentration of half-maximal effect; % is set by controls: 0 for no effect and ±100 for the full control effect; nearly all actives have a fitted effect of over 50% in size
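Fission yeast RE007 carrying one integrated HIV-1 vpr copy, seeded at OD 0.01 in PMG+AL medium with 23 nL pinned compound. Grown 24 h at 30 degrees; viability read by BacTiter-Glo luminescence after 5 min.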
* marks the source's active call; other numbers are inactive results; ? = inconclusive; / = no result shown; [ ] = another dose, or the depositor's remark. Only a selection was taken, and hits are over-represented in it overall. Unless noted, calls come from the whole dose curve; as a rule, active = well fitted curve in the direction sought with a large enough effect; inconclusive = small, poorly fitted or top-dose-only effect, or another doubt; inactive = no such curve, though single readings can be large; an effect the other way counts as inactive or inconclusive.

SMILES	LmPK inhibitor	Shiga toxin inh	Cycloheximide cs	FBPA Giardia inh	TbPYK inhibitor	RE007 growth inh
Cc1cccc(Nc2nc(N)nc(CSc3nccn3C)n2)c1	-4.0%	51.0*	10.8	0.7%	-5.3%	-12.6%
Cc1nc2ccccc2nc(C)c1=NOCC(=O)N(c1ccccc1)C(C)C	2.5%	115.6*	61.1*	-12.5%	-0.9%	-8.5%
CCCN(CC(=O)NC(=O)NCc1ccccc1)CC(=O)Nc1ccc(F)c(F)c1F	/	/	/	/	2.8%	1.1%
COc1ccc(NC(=O)NC(=O)c2ccccc2)cc1	-5.6%	/	25.0*	-2.1%	-3.9%	-13.5%
CC1CCN(C2=NC(=O)/C(=C/c3ccccc3F)S2)CC1	-1.1%	68.3*	38.4*	-0.4%	-6.0%	-10.2%
O=C(COn1nnc2ccccc21)NCC1CCCCC1	-3.2%	89.3	28.4*	2.7%	-8.3%	-9.5%
COc1cccc(C2=NOC(C(=O)N3CCc4ccccc4C3)C2)c1 (stereo unspecified)	0.1%	26.2*	12.5*	-27.3%	-2.4%	12.0%
Cc1ccc(N=Cc2sc(O)c3ccccc23)cc1	-12.8%	80.5*	32.8*	-12.9%	3.4%	3.9%
CCOc1cc(/C=N/O)ccc1OCC(=O)Nc1cccc(C)c1	-2.2%	40.8*	31.0*	2.6%	-10.8%	5.5%
OC(CNC1CCCCC1)COCCOc1ccc(Br)cc1 (stereo unspecified)	-1.0%	-15.8	-2.7	-3.6%	2.8%	1.5%
Cc1ccc2c(CC(=O)N3CCN(c4cccc(Cl)c4)CC3)coc2c1	/	/	/	/	-1.9%	/
Cc1c(C(=O)Nc2cc(F)ccc2F)sc2nc3n(c(=O)c12)CCCCC3	1.1%	31.0	36.3*	/	0.7%	6.7%
O=C(Nc1cccc(Cl)c1)C1CC1c1ccccc1 (stereo unspecified)	/	/	/	/	-2.6%	-7.5%
COc1ccc(-n2nc(C(=O)NCC(=O)N3CCOCC3)c3ccccc3c2=O)cc1OC	8.1%	-7.6	-2.4	-2.3%	-3.1%	-1.3%
CCN(CC(=O)Nc1c(F)cccc1F)C(=O)c1cnccn1	/	/	/	/	-0.3%	0.2%
Cc1ccc(NC(=O)CCCNC(=O)c2ccc(Cl)cc2)c(O)c1	-4.3%	91.0*	69.0*	-2.5%	-4.6%	-4.8%
CCc1nc(SCC(=O)c2cccs2)c2oc3ccccc3c2n1	0.0%	44.1	27.2*	-2.9%	/	-3.8%[3.69 µM]
COc1cc(Cl)c(C)cc1NC(=O)Cn1ncc2c3ccccc3n(Cc3ccccc3)c2c1=O	/	/	/	/	-3.7%	/
O=C(CNC(=O)c1ccco1)Nc1ccc(OC(F)F)cc1	-6.5%	-7.9	-7.2	-5.0%	3.7%	8.8%
O=C(Nc1cccnc1)c1cn(-c2ccccc2)nc1-c1cccs1	-2.5%	5.6	3.9	-3.8%	2.9%	10.0%
O=C(N/N=C/C(Br)=C/c1ccccc1)c1cc(-c2ccco2)[nH]n1	1.8%	39.0*	7.6	-4.3%	8.9%	-22.7%
CCc1ccc(CN2CCCC(CCC(=O)N3CCN(c4ccccn4)CC3)C2)o1 (stereo unspecified)	8.1%	17.8	-1.0	-4.8%	1.1%	-10.2%
O=Cc1ccccc1OCCCOc1cccc2cccnc12	-4.4%	56.1*	23.9*	-12.1%	-19.7%	-1.6%
CC(=O)O[C@@]12CO[C@@H]1C[C@H](O)[C@@]1(C)C(=O)[C@H](O)C3=C(C)[C@@H](OC(=O)C(O)[C@@H](NC(=O)OC(C)(C)C)c4ccccc4)C[C@@](O)([C@@H](OC(=O)c4ccccc4)[C@H]21)C3(C)C (stereo partly specified)	/	/	/	/	3.6%	/
Cc1ccc(N2C(=O)CSC23C(=O)N(CC(=O)NCc2ccccc2)c2ccccc23)cc1C (stereo unspecified)	/	/	/	/	-4.3%	/
SMILES	LmPK inhibitor	Shiga toxin inh	Cycloheximide cs	FBPA Giardia inh	TbPYK inhibitor	RE007 growth inh
CC(=O)Nc1cccc(NC(=O)CSc2nccn2Cc2ccccc2)c1	-10.3%	21.3	12.9	/	-9.1%	5.5%
Cc1cc(Cl)ccc1NC(=S)NCc1ccc(Cl)cc1	0.4%	9.8	-1.3	10.6%	3.5%	-5.2%
CC(=O)c1ccc(NS(=O)(=O)c2c(C)cc(C)cc2C)cc1	-4.5%	73.1*	37.7*	-13.2%	2.9%	0.3%
ON/C=N/C(=S)Nc1ncc(C(F)(F)F)cc1Cl	0.7%	36.0	12.6	-7.0%	1.7%	-17.4%
O=C(Cn1ncc2c3ccccc3n(Cc3ccccc3)c2c1=O)NCCCN1CCCCC1	/	/	/	/	-0.1%	/
COc1ccc(C(=O)N/N=C(/C)c2ccc(N3CCCCC3)cc2)cc1	-1.5%	74.3*	30.4*	1.1%	-16.3%	-15.0%
Cc1cc2c(cc1C)C(=O)C(Br)=C(N)C2=O	/	/	/	/	-4.9%	?
Cc1ccc(CNc2ccc3c(c2)ncn3C)cc1	-1.9%	80.9*	45.7*	-21.0%	-8.3%	-4.6%
COc1cccc(/C=N/NC(=O)CCCC(=O)NC2CCCCC2)c1	-3.1%	3.1	-1.8	2.1%	-2.1%	8.8%
O=C(N/N=C/C=C/c1ccccc1)c1cccs1	-8.3%	75.0*	41.5*	-17.8%	2.0%	-8.9%
Cn1nccc1C(=O)NCc1ccc2c(c1)CCN2C(=O)c1ccc(F)cc1	/	/	/	/	-1.8%	/
Cc1nc(Nc2nc3ccccc3o2)nc2c1CCC2	15.8µM*	49.5	30.3*	-8.7%	0.0%	-4.3%
O=C(NNC(=O)c1ccccc1OCc1ccccc1)c1ccccc1F	0.4%	73.3*	68.9*	-11.3%	0.0%	-8.7%
COc1ccc(CN(CC(=O)NCC2CCCO2)C(=O)CCC(=O)Nc2nccs2)cc1 (stereo unspecified)	5.3%	-7.3	-0.2	1.6%	5.1%	-2.6%
COc1ccc(NC(=S)N/C(=N/S(=O)(=O)c2ccc(C)cc2)c2ccccc2)cc1	-6.3%	60.8*	34.1*	-21.5%	0.0%	-19.0%
Cc1c(C(C)NC(=O)c2cc(COc3cccc4cnccc34)on2)cnn1C (stereo unspecified)	1.0%	12.9	14.2	?	-2.2%	-23.6%
O=C(Nc1ccc(Cl)cc1)Nc1ccon1	-6.8%	28.8*	15.3*	/	-7.1%	6.1%
COc1cccc(NC(=O)C2CCN(S(=O)(=O)c3c(C)noc3C)CC2)c1	/	/	/	/	0.6%	/
COC(=O)c1ccc(COC(=O)Cc2n[nH]c(=O)c3ccccc23)cc1	-9.4%	26.6	26.9*	-0.1%	0.7%	7.1%
Cc1ccc(-c2nc(NCc3ccco3)c3ccccc3n2)cc1	1.5%	36.3*	69.0*	2.1%	1.1%	-12.4%
CC(C)Oc1ccc(C(=O)NCc2cccs2)cc1	0.0%	36.2*	50.1*	-2.2%	4.0%	-11.0%
CCN(/C(N)=N/c1nc(C)cc(C)n1)c1ccccc1	-0.4%	19.8	13.4*	-26.2%	3.2%	-7.8%
Cc1ccc(Cn2ccnc2C(=O)Nc2ccccc2)cc1	-0.7%	87.1*	27.1*	-7.5%	-2.8%	-26.3%

Screening results from PubChem.
